This assay is described as follows: NCI Yeast Anticancer Drug Screen. Data for the sgs1 strain (AID 173).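 Further: 0% = growth of vehicle-only control cultures.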 The following applies: S. cerevisiae sgs1 mutant, hits give high values. The protocol: Growth inhibition of yeast strains with defined genetic alterations is measured as a screen for potential anti-cancer activity. Selected strains with alterations in DNA damage repair or cell cycle control were exposed to compounds and growth inhibition was measured relative to vehicle treated controls. The strain used in this assay is sgs1

The structures appear in SMILES notation. Compounds without any hit were thinned out: in the full panel of roughly 79,000, 15% have a hit. Values without a mark were called inactive. Activity calls are given as the source filed them. No stated cut-off is given here; in the data, active means growth inhibition above about 70%; inactive means the rest.

For `CCNC(=O)OCC1C2=C(C(=O)C(C)=C(N)C2=O)N2CC3C(N3C)C12OC` (stereo not given), the growth inhibition reads like this: (at 1.2 µM) 4%; (at 3.7 µM) 16%; (at 11.0 µM) 29%; (at 33.0 µM) 59%; (at 100.0 µM) 81% (active).
For `CCCCN(CCCC)CC(C(C)=O)C(c1ccccc1)c1c(O)c2ccccc2oc1=O` (stereo not given), in that order: -4%, -6%, -7%, -4% and 9%.
Regarding `O=[N+]([O-])O.[NH-]C1CCCCC1[NH-].[NH-]C1CCCCC1[NH-].[NH-]C1CCCCC1[NH-].[OH-].[OH-].[OH-].[Pt+4].[Pt+4].[Pt+4]` (stereo not given), the growth inhibition (at 1.2 µM) was -22%; the growth inhibition (at 3.7 µM) is -30%; the growth inhibition (at 11.0 µM) is -19%; the growth inhibition (at 33.0 µM) is 6%; the growth inhibition (at 100.0 µM) is 8%.
For `Cc1cccc(NC(=O)CBr)c1`, in that order: 9%, 55%, 99% (active), 99% (active) and 99% (active).
For `O=C1C=CC(=O)C1(Br)Br`, in that order: -13%, -14%, 75% (active), 99% (active) and 99% (active).
For `Cc1nc2ccccc2cc1C[N+]12CN3CN(CN(C3)C1)C2`, in that order: -1%, -2%, 2%, 28% and 80% (active).
As to `O=[N+]([O-])c1oc2ccc3ccccc3c2c1CCO`, the growth inhibition runs as follows: (at 1.2 µM) 82% (active); (at 3.7 µM) 88% (active); (at 11.0 µM) 95% (active); (at 33.0 µM) 98% (active); (at 100.0 µM) 99% (active).
The corresponding values for `COc1cc(O)c2c(O)c3c(c4c2c1[C@]1(C4)C(C)=CCCC1(C)C)[C@H](O)[C@@]1(O)CC(=O)C(C(N)=O)=C(O)[C@@]1(O)C3=O` are -38%, 88% (active), 97% (active), 97% (active) and 93% (active).

The values are drawn from PubChem BioAssay (NCI).
